# Reference: ChEMBL document CHEMBL3988442, “University of Dundee, Small-Polar-MMV Screening Library” (2021)
# Biological target: AMP-activated protein kinase, AMPK (Homo sapiens) (UniProt P54646+O43741+P54619+Q9UGJ0+Q9Y478+Q13131+Q9UGI9)
# Assay: AMP-dependent Kinase enzyme assay. An in vitro enzyme assay that detects ADP turnover that is directly proportional to AMPK activity. This uses naive AMPK that is activated during the assay with MK-8722
# Format: functional
# Set-up: scale not given: direction of the effect not stated beside the values
# Settings: 30 µM
row,SMILES,Percent Effect [%]
1,Cc1nc2cc(-c3nccn3C)nn2c(N2CCCC2)c1C,16.5
2,COC[C@]1(O)CCN(c2cc(C3CC3)ncn2)CC1(C)C,10.6
3,Cc1ccc(N2CCCN(C(=O)CCc3ccsc3)CC2)nn1,-4.33
4,COc1ccc(CCN(C)C(=O)c2cc(C(C)=O)c[nH]2)cc1OC,-3.69
5,Cc1c(NC(=O)c2cnc[nH]2)cccc1C(=O)NC(C)(C)C,15
6,CC(C)CNC(=O)c1sccc1-n1cnnn1,10.8
7,Cn1cc(CNCCNc2ncc(Cl)cc2Cl)cn1,-10.3
8,O=C(Cn1cnc2ccsc2c1=O)c1ccc2c(c1)OCCO2,-4.28
9,Cc1cc(S(=O)(=O)N(CCO)C2CC2)ccc1F,0.797
10,CCN(CC)c1nc2sc(C(=O)N3CCNC(=O)C3)cc2s1,3.77
11,COc1ccc(CCCN(C)C(=O)c2cc(C(C)=O)c[nH]2)cc1OC,-2.16
12,CC(C(=O)NCc1ccc2c(c1)OCCO2)n1cncn1 (stereo not given),-8.38
13,O=C1CN([C@@H]2CC[C@@H](NS(=O)(=O)c3ccccc3)[C@H]2O)CCN1,11.7
14,Cc1ccccc1-c1noc(-c2ccc(NCC3COCCO3)nc2)n1 (stereo not given),6.52
15,CCN(CC)S(=O)(=O)N1CCCC(c2ncc3c(n2)CCN(C)C3)C1 (stereo not given),-4.24
16,O=C(NCc1ccco1)N1CCOC(c2ccccc2Cl)C1 (stereo not given),3.01
17,COCCCNC(=O)Cc1nc(-c2ccncc2)n[nH]1,14.5
18,CCc1nnc(NC(=O)c2c3c(nn2C2CCS(=O)(=O)C2)CCC3)s1 (stereo not given),-8.02
19,N[C@H]1CN(S(=O)(=O)Cc2ccccc2)C[C@@H]1C1CC1,-5.29
20,O=C(NCc1ccc(-n2cncn2)nc1)c1cnccn1,-5.91

row,SMILES,Percent Effect [%]
1,CC(NC(=O)NCc1cccnc1N(C)C)c1cccs1 (stereo not given),-8.61
2,CC(=O)Nc1ccc(Oc2cc(C)nc(C3CCCNC3)c2)cc1 (stereo not given),-6.11
3,COc1c(C)cnc(CN2CCn3c(nnc3C3CC3)C2)c1C,8.46
4,CC(C)c1cc(C2CCN(C(=O)Cn3cncn3)CC2)[nH]n1,29.2
5,CCC1(CC)CC(=O)N(CC(O)c2cccc(Br)c2)C1=O (stereo not given),17.2
6,CC(C)(C)C(=O)N1CCC(c2cnc(-c3cn[nH]c3)cn2)CC1,1.14
7,CC(NCc1nnc2n1CCCC2)c1nc(Cc2ccccc2)no1 (stereo not given),-1.56
8,NC1CCCN(Cc2cccc(C(F)(F)F)c2)C1=O (stereo not given),-0.911
9,COC(=O)c1ccoc1CN(C)CC(=O)NC1CCS(=O)(=O)C1 (stereo not given),-0.853
10,CN(Cc1noc(C2CC2)n1)C1CCN(CCn2cccn2)C1 (stereo not given),5.76
11,Cc1cc(N2CCC3(CCCN(CCO)C3=O)C2)nc2ccccc12 (stereo not given),9.84
12,CSc1nccc(N2CCC(NCc3nc(C)cc(C)n3)CC2)n1,7.66
13,CCCC(=O)NC1CCCN(c2cncc(Br)c2)C1 (stereo not given),22.4
14,COCCN(CCOC)C(=O)c1cnn(C)c1-n1c(C)ccc1C,-1.28
15,Cc1ccc(CN2CCS(=O)(=O)C(C)(C)C2)cc1C,-0.279
16,CNC(=O)c1[nH]nc2c1CN(c1cc(C3CCCNC3)nc(C)n1)CC2 (stereo not given),18.4
17,CC1CN(Cc2cccc(CN)c2)CCO1 (stereo not given),-4.57
18,CCOc1cc(F)ccc1NC1CCN(CC(F)(F)F)C1=O (stereo not given),-28.4
19,O=C1CC[C@@H](C(=O)N2CCC(Cn3cc(C4CCCCC4)nn3)CC2)N1,4.87
20,CC(C)NC(=O)N1CCCCCC1C1CCN(c2ncccn2)CC1 (stereo not given),-6.91
